# Assay outcomes deposited in PubChem BioAssay by National Center for Advancing Translational Sciences (NCATS).
# An excerpt weighted towards active compounds, which were near 8% of everything screened.
# Marburg entry inh = Marburg virus entry inhibition | Marburg virus pseudotyped entry inhibition, cell reporter | Potency, µM (titrated, usually from 37.8 µM), for inactives: top-dose activity change, negative = inhibition, hits mostly inhibitors | 300,000 compounds, 1.8% hits; calls by dose curve; tested in HEK293 cells; further: potency means the concentration at half of the fitted maximal effect; on the % scale 0 is the no-effect control and ±100 the full control effect
# HCMV antiviral = human cytomegalovirus inhibition | HFF cells, HCMV-luciferase reporter, 72 h; active compounds read low | activity change, negative = inhibition, % at 57.5 µM | 410,000 compounds, 4.5% hits; in the data active means activity change below about -60%; inconclusive means no clear call, values can overlap the other calls; inactive means above about -39%; further: on the % scale 0 is the no-effect control and ±100 the full control effect
#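 Screen run at 2 compound doses on HFFs infected with reporter HCMV, MOI 1 PFU/cell. Luciferase activity from cell lysates at 72 h post infection gave inhibition relative to buffer-only and Salinomycin wells.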
# SARS PLP yeast = SARS-CoV PLP inhibition in yeast | S. cerevisiae expressing SARS-CoV PLpro, growth rescue | Potency, µM (highest dose often 32.9 µM), for the others: at the top dose activity, positive = growth rescue, usual class: activators | 330,000 compounds, 0.19% hits | AID 485353; calls by dose curve; further: potency means the concentration at half of the fitted maximal effect; 0% is about no effect; nearly all actives have a fitted effect of over 55% in size
# FMDV inh = blocks foot and mouth disease virus | AID 1159524 | Potency, µM (top dose mostly 57.9 µM), for inactives: top-dose activity change, negative = inhibition, actives largely listed as inhibitors | FMDV antiviral cell-based qHTS | 410,000 compounds, 1.2% hits; calls by dose curve; tested in HEK293T cells; further: read-out not given here; potency means the concentration at half of the fitted maximal effect; on the % scale 0 is the no-effect control and ±100 the full control effect; nearly all actives have a fitted effect of over 45% in size
# HCV inhibitor = inhibitors of hepatitis C virus infection | Potency, µM (highest dose often 41.8 µM), without a hit: top-dose activity change, negative = inhibition, usual class: inhibitors | 340,000 compounds, 3.4% hits | AID 651820 | Huh7.5.1 HCVcc-Cre infection, luciferase reporter, 44 h; active means well fitted inhibition curve with a large enough effect; inconclusive means small, poorly fitted or top-dose-only effect, or another doubt; inactive means no such curve, though single readings can be large or run the other way; further: potency means the concentration at half of the fitted maximal effect; on the % scale 0 is the no-effect control and ±100 the full control effect
#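 Cells seeded at 1,000/well and cultured 4 h, then compounds added followed by HCVcc-Cre virus (~0.5 moi). After 44 h further culture, luciferase substrate was added, plates held 15 min at room temperature, and luminescence read for 15 sec.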
# Lassa entry inh = blocks Lassa virus binding to or entry into cells. Lassa virus pseudotype entry inhibition, cell reporter. 300,000 compounds, 1.2% hits. Potency, µM (top dose mostly 37.9 µM), for inactives: at the top dose activity change, negative = inhibition, actives largely listed as inhibitors; calls by dose curve; tested in HEK293 cells; further: potency means the concentration at half of the fitted maximal effect; on the % scale 0 is the no-effect control and ±100 the full control effect; nearly all actives have a fitted effect of over 50% in size
# * marks the source's active call; other numbers are inactive results; ? = inconclusive; / = no result shown; [ ] = remark or other dose.
SMILES,Marburg entry inh,HCMV antiviral,SARS PLP yeast,FMDV inh,HCV inhibitor,Lassa entry inh
C=CCO/N=C(/CCC)C1=C(N)CC(C)(C)CC1=O,-14%,22,1%,-11%,?,7%
CN(C)C(=O)c1ccc(-c2nc(N3CCOCC3)c3ccccc3n2)cc1,/,/,/,14%,/,/
CCCc1c(-c2ccc(O)cc2)nn(-c2ccc(O)cc2)c1-c1ccc(O)cc1,?,/,2%,0%,?,0.29µM*
Cc1ccc(NC(=O)c2nc(-c3ccncc3)no2)c(Cl)c1,/,72,/,-2%,/,5%[46.1 µM]
Cc1[nH]c2ccccc2c1C(=O)CSc1ccccn1,?,-10,0%,2%,?,24%[46.1 µM]
CCOc1c(Cl)cc(CNc2ccc3[nH]c(=O)[nH]c3c2)cc1OC,?,?,/,-26%,/,-10%[46.1 µM]
COc1ccc(C(=O)NCC(c2ccco2)N(C)C)cc1S(=O)(=O)NCc1ccc(Cl)cc1 (stereo not given),2%,?,5%,10%,8%,2%
CCc1ccccc1NC(=O)c1ccc(Cn2nc(N3CCN(c4ccccc4)CC3)ccc2=O)o1,/,-75*,/,?,/,-9%[46.1 µM]
Cn1c(=O)c2c(nc(NC[C@@H](O)CO)n2CCc2ccccc2)n(C)c1=O,-7%,/,/,/,/,/
O=C(Nc1ccc2nc(-c3ccc(Br)o3)[nH]c2c1)c1ccco1,?,11,-5%,-15%,-20%,?
O=C(Cn1c(=O)c2cccn2c2cccnc21)NCc1cccc(F)c1,/,-14,/,-7%,/,22%[46.1 µM]
COc1ccc(C)cc1N(C(=O)c1ccccc1)c1nc2ccccc2s1,?,-24,-27%,-24%,16µM*,0%
Cc1ccc(C2C(/C=C3/SC(=S)NC3=O)=C(c3cccs3)Oc3ccccc32)cc1 (stereo not given),?,-61*,-9%,/,?,?
O=C(c1cc(-c2ccccc2)nn1-c1ccccc1)N1CCN(S(=O)(=O)c2ccc(F)cc2)CC1,-23%,-77*,2%,-6%,?,-18%
CCOc1cccc2sc(N(CCCN(C)C)C(=O)c3ccc(S(=O)(=O)N(CC)Cc4ccccc4)cc3)nc12,?,?,-1%,-25%,?,?
CCC(Cc1ccccc1)NS(=O)(=O)c1ccc2c(c1)NC(=O)C(C)S2 (stereo not given),/,-86*,5%,-16%,?,/
Cc1ccc(-c2nc(CSCC(=O)N3CCN(c4ccccn4)CC3)c(C)o2)cc1,/,?,-8%,?,?,/
O=C(NCc1cccnc1)c1nc(-c2ccc(C(F)(F)F)cc2)no1,?,-61*,1%,-27%,?,-9%
CCN(CC)c1ccc(C(=O)NNC(=O)c2cccn2C)cc1,?,26,4%,13%,7.1µM*,-24%
O=C1C=CC(=O)C(CNc2ccc(C(=O)OCc3ccccc3)cc2)=C1,?,-23,/,0%,10µM*,11µM*
Cc1oc2c(cc(NS(=O)(=O)c3ccc(Br)cc3)c3ccccc32)c1C(=O)OCc1ccccc1,-9%[46.1 µM],49,/,19%,/,-9%[46.1 µM]
CC1=CC=CC2=NC(=O)CC(C)(C(=O)N(CC(=O)NC3CCCC3)c3ccc(F)cc3)N12 (stereo not given),?,-82*,1%,-1%,-20%,/
Cc1ccccc1CNC(=O)C1CCCN(c2nnc(-n3c(C)ccc3C)s2)C1 (stereo not given),4%[46.1 µM],-35,/,-12%,/,5%[46.1 µM]
COc1cc(C(=O)Nc2cccc(-c3nc4ncccc4o3)c2C)cc(OC)c1OC,24%,-106*,-2%,3%,?,0%
CCN(Cc1ccccc1)S(=O)(=O)c1ccc(C(=O)N(CCCN(C)C)c2nc3c(F)cccc3s2)cc1,8.9µM*,-2,20%,3%,-20%,?
CCC(Sc1n[nH]c(=O)[nH]c1=O)C(=O)OCc1ccccc1 (stereo not given),10%,-37,13%,1.8µM*,10%,12%
COC(=O)c1ccc(NC(=S)N2CCN(Cc3ccccc3OC)CC2)cc1,/,-80*,0%,-1%,-23%,/
